Compound activity from PubChem.
This is a sample that favours compounds with a hit; in the whole collection about 3.4% have one here.
SMARCA2 act: SMARCA2 function activation, primary screen; MG213 cells, MMTV-luciferase reporter, dexamethasone, overnight; activation, % at 9.1 µM; 370,000 compounds, 1% hits; in the data active = activation above about 7.8%;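 note: 0% = vehicle wells and 100% = reference activator wells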
HSP90 inh: HSP90 refolding inhibition in rabbit reticulocyte lysate | inhibition, % at 5.6 µM | luciferase refolding luminescence, 3 h | 290,000 compounds, 0.91% hits;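 active = inhibition above the screen-wide mean plus 3 SD, computed separately per campaign, cut at about 16% in these data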;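 note: 0% = DMSO wells and 100% = 60 µM geldanamycin wells; inhibitors lower the luminescence because luciferase stays unfolded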
AI-2 QS mod: modulates the Vibrio harveyi AI-2 quorum sensing system; Vibrio harveyi JMH597 AI-2 luminescence/OD600 ratio, 9 h; stronger effect = lower value; strain lacks LuxN and CqsS sensors; 0 = neutral-control median; activity change, % at 7.5 µM; 300,000 compounds, 0.4% hits; AID 2094; in the data active = activity change below about -75%, passing the limit was not always enough; inconclusive = no clear call, values can overlap the other calls;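 note: luminescence divided by OD600 gain over 9 h not by final OD600 alone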
PG9 Ab binder: PG9 antibody binding by small molecule | TR-FRET gp120-PG9 antibody binding | inhibition, % at 6.7 µM | 360,000 compounds, 0.43% hits; in the data active = inhibition above about 8.5%
HSF1 inh: HSF1 inhibition. NIH3T3-HGL HSE-luciferase, MG132-induced, luminescence 8 h; stronger effect = lower value. activity change, negative = inhibition, % at 7.5 µM (by protocol). 300,000 compounds, 0.77% hits;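 active = more than half of replicate wells show activity change below -50%, luminescence cut by over half; inconclusive = some wells, but at most half, below -50%; inactive = no replicate well below -50%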;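 note: luciferase reports HSF-1 transcriptional activity via heat shock element; 0% = median of DMSO wells and -100% = zero luminescence signal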
FXN GAA850 act: frataxin GAA850 promoter activation | activation, % at 6 µM | AID 540364 | 360,000 compounds, 0.56% hits | HEK293 lucGAA850 FXN promoter luciferase reporter, 24 h; percent of 10 µM SAHA response;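 active = activation above the average of all compounds screened plus 3 SD, cutoff fixed separately per campaign, cut at about 7.5% in these data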;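 note: 0% = DMSO wells and 100% = 10 µM SAHA wells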
* = called active by the depositor; u = inconclusive; x = not tested or not shown.

SMILES | SMARCA2 act | HSP90 inh | AI-2 QS mod | PG9 Ab binder | HSF1 inh | FXN GAA850 act
O=C(c1ccco1)N1CCN(S(=O)(=O)/C=C/c2ccccc2)CC1 | -1 | 5 | 27 | 2 | -59* | 1
O=C(/C=C/c1cccs1)NC(=S)Nc1ccccc1 | 3 | -6 | -77* | -1 | 23 | 5
CCOc1ccc(NCc2nnc(SCC(=O)Nc3cc(C)on3)n2-c2ccc(OC)cc2)cc1 | x | 0 | 17 | x | -80* | -5
O=[N+]([O-])c1ccc(O)c(C=Nc2ccc3oc(Cc4ccc(Cl)cc4)nc3c2)c1 | x | 1 | 19 | x | -74* | x
Cc1ccc(OCC(=O)Nc2c[nH]c(=O)[nH]c2=O)cc1C | -1 | 0 | 24 | -2 | -52* | 4
N/C(=N\OC(=O)c1cc(Cl)ccc1Cl)c1ccccn1 | 5 | 15 | 5 | 2 | 7 | 0
O=C(O)CCCNC(=O)CCCNC(=O)C(c1ccccc1)c1ccccc1 | -2 | 10 | 11 | 2 | -64* | 1
O=C(NCc1ccc(F)cc1)C1CCN(S(=O)(=O)c2cccnc2)CC1 | -2 | -1 | -28 | -1 | -1 | 2
Cc1cccc(-c2cccc3c4c([nH]c23)[C@@H]2C[C@H](N(C)C(=O)c3ccccc3F)[C@H]([C@H](C)O)CN2CC4)c1 | -1 | x | x | x | x | x
Cc1ccc(S(=O)(=O)NC(CCCNC(=O)OCc2ccccc2)C(=O)O)cc1 (stereo unspecified) | -2 | x | x | 1 | x | x
COc1ccc(/C=C/CN2CCC(C(=O)NC(c3ccc(F)cc3)c3ccc4ccccc4n3)CC2)cc1 (stereo unspecified) | 5 | x | x | 0 | x | -3
C[C@H]1Cn2nncc2Cn2c3ccccc3c(=O)n21 | 0 | x | x | x | x | x
CC1CC2C3CCC4=CC(=O)C=CC4(C)C3(F)C(O)CC2(C)C1(O)C(=O)CO (stereo unspecified) | 1 | -1 | 17 | -1 | -54* | 4
CCC(C)N(C(=O)C(F)(F)F)C(C(=O)NC1CCCCC1)c1ccncc1 (stereo unspecified) | 1 | 3 | 12 | 0 | -52* | -1
CC(C)NC(=O)N(C)C[C@H]1Oc2cc(C#Cc3ccc(F)cc3)ccc2S(=O)(=O)N([C@H](C)CO)C[C@H]1C | -1 | x | x | 1 | x | -4
Cc1ccc2[nH]c3c(c2c1)CN(C(=O)CN1CCCCC1)CC3 | 0 | -2 | 28 | 1 | -3 | x
Cc1cc(C)c(S(=O)(=O)/N=C2/C=C(Sc3ncn[nH]3)C(=O)c3ccccc32)cc1C | -11 | 80* | x | 0 | x | -13
CC(C)C[C@H]1COc2cccc(NCCO)c2S(=O)(=O)N1 | -3 | x | x | -2 | x | x
C[C@H](CO)N1C[C@H](C)[C@@H](CN(C)S(=O)(=O)c2cn(C)cn2)Oc2ncc(Br)cc2C1=O | 1 | x | x | 0 | x | -2
Cc1ccsc1C(=O)NNC(=O)C1C2C=CC(C2)C1C(=O)O (stereo unspecified) | 9.0* | -5 | x | 0 | x | 3
Fc1ccc(-n2cc(-c3ccccc3)c3c(N4CCOCC4)ncnc32)cc1 | -2 | -2 | 46 | -1 | -52* | -3
CC(OC(=O)CN1C(=O)c2ccccc2C1=O)C(=O)NC1CCCCC1C (stereo unspecified) | 1 | x | x | 2 | -75* | 2
Cc1cc(C(=O)CSc2nnc(-c3ccccc3)o2)c(C)n1CC1COc2ccccc2O1 (stereo unspecified) | -2 | 16* | 13 | 0 | 0 | 2
CCOC(=O)[C@@]12CCC3=C1N(CCC3)C(=O)[C@H](CC(=O)N1CCCC1)C2 | -2 | x | x | x | x | x
CC(C)c1nc(SCc2c(F)cccc2Cl)c2c(=O)n(C)c(=O)n(C)c2n1 | x | 0 | -3 | x | -67* | 3
O=C(NN=C1CCC(=NNC(=O)c2ccccn2)CC1)c1ccccn1 | 11* | 4 | x | -2 | x | 6
OCC[C@@H]1C[C@@H](O)[C@H](O)[C@@]2(Cc3ccccc3CO2)O1 | 2 | -1 | -5 | -2 | -66* | 2
CC1Cc2ccccc2N1C(=O)COC(=O)c1ccc(S(=O)(=O)N(C)C)cc1 (stereo unspecified) | 1 | -3 | 9 | 1 | -78* | -1
COc1nnc(-c2ccc(C(=O)N3C[C@@H]4C[C@H](C3)c3cccc(=O)n3C4)cc2)c2ccccc12 | -1 | -1 | u | 2 | -58* | -1
